Assay results as given in PubChem BioAssay (NCATS).
Several values for one entry are separate records, joined by “and”; a condition that tells them apart may be missing. Equal values may be shown once. Records with an inconclusive call do not appear. Activity calls are given as the source filed them. Calls come from the whole dose curve; as a rule, active = well fitted curve in the direction sought with a large enough effect; inconclusive = small, poorly fitted or top-dose-only effect, or another doubt; inactive = no such curve, though single readings can be large; an effect the other way counts as inactive or inconclusive. *1 amine or outer side, *2 acyl side, *3 side chain or, on linkers, in order; H or OH if unused. Where a SMILES comes first, the peptide text is derived from it. Bridges are numbered along the chain shown (N, C = ends). [ ]: non-standard residue; d: D form. The star is where a group is joined. ξ: configuration not given here. ΔAla(3-NHCONH2) = NC(=O)NC=C(N)C(=O)O; X2 = NC1=NCCC(C(N[*:1])C(=O)[*:2])N1; ξβ3hOrn = NCCCC(N)CC(=O)*; Dap = NC[CH](N)C(=O)O

Legend:
[1] = molecular target: Cytochrome P450 3A7 (Homo sapiens) (UniProt P24462); experiment: Cytochrome P450 family 3 subfamily A member 7 (CYP3A7) small molecule antagonists: luciferase biochemical qHTS assay (AID 1963596); note: % is set by controls: 0 for no effect and ±100 for the full control effect; nearly all actives have a fitted effect of over 40% in size
Sequence of Cytochrome P450 3A7 (Homo sapiens) (P24462 whole entry, looked up): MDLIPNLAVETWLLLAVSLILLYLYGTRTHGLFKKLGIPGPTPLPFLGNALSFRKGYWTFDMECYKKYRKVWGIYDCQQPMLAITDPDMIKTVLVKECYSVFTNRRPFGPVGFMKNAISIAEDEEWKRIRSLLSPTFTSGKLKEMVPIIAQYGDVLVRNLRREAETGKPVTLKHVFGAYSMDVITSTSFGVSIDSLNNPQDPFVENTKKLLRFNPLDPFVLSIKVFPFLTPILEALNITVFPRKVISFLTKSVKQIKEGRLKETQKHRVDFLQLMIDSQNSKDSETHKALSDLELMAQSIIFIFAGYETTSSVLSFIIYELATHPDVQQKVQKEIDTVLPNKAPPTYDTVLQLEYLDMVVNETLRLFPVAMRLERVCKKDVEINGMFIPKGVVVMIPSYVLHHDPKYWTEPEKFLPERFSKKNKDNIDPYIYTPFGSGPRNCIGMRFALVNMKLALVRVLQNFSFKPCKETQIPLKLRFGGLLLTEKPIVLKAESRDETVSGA
How it was run: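 In this luminescent screen, enzyme and proluciferin substrate meet test compound for 10 min before NADPH regeneration solution drives a 1 h room-temperature reaction; detection reagent halts turnover and luminescence is read 20 min later.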

[2] = Viability qHTS for spleen associated tyrosine kinase inhibitor (SYKi) naive MV4-11 cells (AID 1963823); note: nearly all actives have a fitted effect of over 40% in size; note: potency is the fitted concentration of half-maximal effect
How it was run: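 qHTS, SYK inhibitor-naive MV4-11; 500 cells/well; 72 hr compound exposure, 37 C; CellTiter-Glo added, 10 min RT; luminescence read.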

[3] = Viability qHTS for spleen associated tyrosine kinase inhibitor (SYKi) drug resistant MV4-11 cells (AID 1963824); note: nearly all actives have a fitted effect of over 35% in size; note: potency is the fitted concentration of half-maximal effect
How it was run: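 SYK inhibitor-resistant MV4-11 AML cells, 500 per well, added to predispensed compounds and incubated 72 hr at 37 C, 5% CO2. Viability measured by CellTiter-Glo luminescence after 10 min at room temperature.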

[4] = Cellular viability qHTS for adrenocortical cancer (ACC) cell line SW-13 (AID 1963989); settings: SW-13 ACC cells viability, CellTiter-Glo, 48 h; activity (max response): active compounds read low; note: nearly all actives have a fitted effect of over 65% in size; note: potency is the fitted concentration of half-maximal effect;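 for activity (max response): cells grown in serum-free medium with ITS supplement; % is set by controls: 0 for no effect and ±100 for the full control effect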
How it was run: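 48 h treatment, SW-13 in ITS/DMEM serum-free; doses up to 46 uM; readout CellTiter-Glo luminescence; curve fit four-parameter logistic.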

[5] = Cellular viability qHTS for adrenocortical cancer (ACC) cell line NCI-H295R (AID 1963990); note: nearly all actives have a fitted effect of over 60% in size; note: potency is the fitted concentration of half-maximal effect;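 for activity change, negative = viability loss: 0% = DMSO only wells and -100% = full killing with cytotoxic reference compound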
How it was run: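 Compound titrations (up to 46 uM final) are applied to NCI-H295R cultures for 48 h at 37C. Viable cell number is estimated by CellTiter-Glo signal, normalised to DMSO and doxorubicin controls.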

C[N+](C)(C)CCCCCC[N+](C)(C)C
inactive: Potency [1] | Potency [2] | Potency [3] | activity (max response) [4] 10.1% | Potency [5]

Cc1cc(C)c(NC(=O)CN(CC(=O)O)CC(=O)O)c(C)c1Br
inactive: Potency [1] | Potency [2] | Potency [3] | activity (max response) [4] 9.39% | Potency [5]

CC[C@@]1(c2ccccc2)NC(=O)N(C)C1=O
inactive: Potency [1] | Potency [2] | Potency [3] | activity (max response) [4] 8.31% | Potency [5]

CN1[C@@H]2CC[C@H]1CC(OC(=O)C(O)c1ccccc1)C2 (some centres undefined)
inactive: Potency [1] | Potency [2] | Potency [3] | activity (max response) [4] 7.83% | Potency [5]

CN(C)CCOC(=O)COc1ccc(Cl)cc1
inactive: Potency [1] | Potency [2] | Potency [3] | activity (max response) [4] 4.85%

NCCCC(N)CC(=O)NCC1NC(=O)C(CO)NC(=O)C(N)CNC(=O)C(C2CCN=C(N)N2)NC(=O)C(=CNC(N)=O)NC1=O (stereo not drawn) (H-[Dap]S[Dap](ξβ3hOrn)[ΔAla(3-NHCONH2)][X2]; lactam 1-C; configuration not given here)
inactive: activity change, negative = inhibition [1] 0.114% [at 0.91 µM] | viability (% of control) [2] 84.9% [at 0.588 µM] | viability, % of control [3] 101% [at 0.588 µM] | activity (max response) [4] -2.59% | activity change, negative = viability loss [5] 3.92% [at 0.587 µM]

CCCN(CCC)C(=O)C(CCC(=O)O)NC(=O)c1ccccc1 (centres undefined)
inactive: Potency [1] | Potency [2] | Potency [3] | activity (max response) [4] 0.293% and -17.2% | Potency [5]

CC(NC(CCc1ccccc1)C(=O)O)C(=O)N1C(=O)N(C)CC1C(=O)O (centres undefined)
inactive: Potency [1] | Potency [2] | Potency [3] | activity (max response) [4] 6.3% | Potency [5]

NC/C=C/C(=O)O
inactive: Potency [1] | Potency [2] | Potency [3] | activity (max response) [4] 8.43% | Potency [5]

CC(C(=O)O)c1ccc2c(c1)Cc1cccnc1O2 (centres undefined)
inactive: Potency [1] | Potency [2] | Potency [3] | activity (max response) [4] -0.725% | Potency [5]

O=C(O)CC(O)C(=O)O (centres undefined)
inactive: Potency [1] | Potency [2] | Potency [3] | activity (max response) [4] 12.9% | Potency [5]

CC(=O)Nc1cccc(O)c1
inactive: Potency [1] | Potency [2] | Potency [3] | activity (max response) [4] -1.77% | Potency [5]

O=C(Nc1ccc(Cl)cc1)Nc1ccc(Cl)c(Cl)c1
inactive: Potency [1]
active: Potency [2] 9.44 µM | Potency [3] 9.44 µM | Potency [4] 2.59 µM | Potency [5] 4.11 µM

O=C(NCC(O)CO)c1c(I)c(C(=O)NCC(O)CO)c(I)c(N(CCO)C(=O)CO)c1I (centres undefined)
inactive: Potency [1] | Potency [2] | Potency [3] | activity (max response) [4] -7.35% | Potency [5]

C[C@H]1CN(C[C@H](Cc2ccccc2)C(=O)NCC(=O)O)CC[C@@]1(C)c1cccc(O)c1
inactive: Potency [1] | Potency [2] | Potency [3] | activity (max response) [4] 8.76% | Potency [5]

CC1(C)[C@@H]2CC[C@@]1(C)C(=O)C2
inactive: Potency [1] | Potency [2] | Potency [3] | activity (max response) [4] 10.1% | Potency [5]

CCCCOC(=O)CCCCCCCCC(=O)OCCCC
inactive: Potency [1] | Potency [2] | Potency [3] | activity (max response) [4] 11.1% | Potency [5]

CN(C)CC/C=C1/c2ccccc2COc2ccc(CC(=O)O)cc21
inactive: Potency [1] | Potency [2] | Potency [3] | activity (max response) [4] 1.77% and 7.73% | Potency [5]

O=C1OC(OC(=O)c2cccnc2Nc2cccc(C(F)(F)F)c2)c2ccccc21 (centres undefined)
inactive: Potency [1] | Potency [2] | Potency [3] | activity (max response) [4] 6.27% | Potency [5]

O=C(O)[C@H](O)c1ccccc1
inactive: Potency [1] | Potency [2] | Potency [3] | activity (max response) [4] 6.97% | Potency [5]

CCN(CC)C(=O)c1cccc(C)c1
inactive: Potency [1] | Potency [2] | Potency [3] | activity (max response) [4] 6.94% | Potency [5]

C/C=C1\[C@H]2C=C(C)C[C@]1(N)c1ccc(=O)[nH]c1C2
inactive: Potency [1] | Potency [2] | Potency [3] | activity (max response) [4] 12.5% | Potency [5]

CC[C@H](C)[C@H](N)C(=O)O
inactive: Potency [1] | Potency [2] | Potency [3] | activity (max response) [4] 4.01% | Potency [5]

COC(=O)c1ccc(O)cc1
inactive: Potency [1] | Potency [2] | Potency [3] | activity (max response) [4] 11.5% | Potency [5]

CC(=O)NCCCCCC(=O)O
inactive: Potency [1] | Potency [2] | Potency [3] | activity (max response) [4] -2.94% | Potency [5]

CN(C)CCN(Cc1ccsc1)c1ccccn1
inactive: Potency [1] | Potency [2] | Potency [3] | activity (max response) [4] 6.67% | Potency [5]

NC(=O)COCCN1CCN(C(c2ccccc2)c2ccc(Cl)cc2)CC1 (centres undefined)
inactive: Potency [1] | Potency [2] | Potency [3] | activity (max response) [4] 0.82% | Potency [5]

O=C1CC[C@@H](C(=O)O)N1
inactive: Potency [1] | Potency [3] | activity (max response) [4] -6.66% | Potency [5]
active: Potency [2] 0.0015 µM

C[C@H]1C[C@H](O)c2ccsc2S1(=O)=O
inactive: Potency [1] | Potency [2] | Potency [3] | activity (max response) [4] 10.4% | Potency [5]

OC1C(O)C(O)C(O)C(O)C1O (centres undefined)
inactive: Potency [1] | Potency [2] | Potency [3] | activity (max response) [4] -3.11% | Potency [5]
